This is a sample that favours compounds with a hit; in the whole collection about 3.5% have one here.
CHRM1 PAM: positive allosteric modulators of human M1 muscarinic receptor; hit rate 0.088% among 360,000; AID 588819; CHO-K1 hM1, Fluo-8 calcium fluorescence, ACh EC20; 0% = ACh EC20, 100% = maximal ACh; activation, % at 3 µM; in the data active = activation above about 19%, passing the limit was not always enough
CHRM1 antagonist: blocks human M1 muscarinic receptor. CHO-K1 hM1, Fluo-8 calcium fluorescence, ACh EC80 antagonist. inhibition, % at 3 µM. P11229. hit rate 1.3% among 360,000. AID 588852;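 active = percent inhibition above its own plate's cutoff, namely the mean of that plate's compound wells plus 3 SD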;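 note: peak over basal fluorescence ratio during 140 s after agonist addition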
Myeloid diff 2: myeloid differentiation induction. ER-HoxA9 myeloid progenitors, lysozyme-GFP differentiation, flow cytometry. calls only at 10 µM. hit rate 1% among 360,000. AID 624256;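 active = normalized GFP-positive differentiation at or above the plate's own cutoff, the solvent-only control mean plus 3 SD; inconclusive = no clear call, values can overlap the other calls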;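 note: cells exposed to compound for four days before flow analysis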
ATG4B inh: ATG4B (human) cysteine protease inhibition; Q9Y4P1; ATG4B cleavage of LC3-PLA2, NBD-HPC fluorescence, 1 h; inhibition, % at 8.33 µM; hit rate 0.51% among 340,000; in the data active = inhibition above about 40%
Target sequence (Q9Y4P1 whole entry, looked up): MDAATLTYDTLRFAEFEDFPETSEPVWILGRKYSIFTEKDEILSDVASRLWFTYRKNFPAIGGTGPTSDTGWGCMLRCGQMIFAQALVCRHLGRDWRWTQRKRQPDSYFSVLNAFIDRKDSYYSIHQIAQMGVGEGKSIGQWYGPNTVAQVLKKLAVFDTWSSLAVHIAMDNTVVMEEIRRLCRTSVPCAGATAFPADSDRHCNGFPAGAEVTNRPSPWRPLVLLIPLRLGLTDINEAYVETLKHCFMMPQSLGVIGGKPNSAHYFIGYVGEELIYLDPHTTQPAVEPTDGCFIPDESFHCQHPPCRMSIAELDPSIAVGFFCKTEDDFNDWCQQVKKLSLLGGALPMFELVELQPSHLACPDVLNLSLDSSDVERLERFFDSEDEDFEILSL
M1 ag: agonists of human M1 muscarinic receptor; CHO-K1 hM1, Fluo-8 calcium fluorescence, agonist mode; 0% DMSO, 100% acetylcholine EC100; activation, % at 3 µM; hit rate 0.33% among 360,000; AID 588814;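 active = activation above the run's mean compound activation plus 3 SD, cut at about 16% in these data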;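 note: peak over basal fluorescence ratio within a 140 s kinetic read after compound addition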
SKN-1 inh: C. elegans SKN-1 inhibition; C. elegans VP596 Pgst-4::GFP/RFP ratio, acrylamide-induced, 24 h; inhibition, % at 21.8 µM; hit rate 0.49% among 360,000; AID 624304;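 active = interference check ratio from 0.5 to 1.5 plus GFP to RFP signal ratio inhibition reaching or exceeding a fixed threshold, cut at about 30% in these data, passing the limit was not always enough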
Myeloid diff: compounds promoting myeloid differentiation; shares compounds with Myeloid diff 2; ER-HoxA9 myeloid progenitors, GFP/Mac1 double-positive flow; calls only; hit rate 2% among 2,300; AID 651706;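 active = share of green or green-and-red cells above 9 and 9% in run 1 or 4 and 3% in run 2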
GFP autofluor: counter-screen for myeloid differentiation promoters: compound fluorescence | shares compounds with Myeloid diff 2 | ER-HoxA9 myeloid progenitors, no estrogen, GFP autofluorescence flow cytometry; vehicle wells 0%, positive control 100% | fluorescence response, % (test concentration not listed) | hit rate 7.4% among 2,300;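 active = over 5% cells positive for green fluorescent reporter, or over 2% positive for both it and APC stain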
Calls only.

How did O=C(c1cccc(S(=O)(=O)NCc2ccccc2)c1)N1CCN(c2ccc(F)cc2)CC1 do in these assays?
CHRM1 PAM: inactive; CHRM1 antagonist: inactive; Myeloid diff 2: inactive; ATG4B inh: inactive; M1 ag: inactive; SKN-1 inh: inactive

Results for COc1c(O)cc(O)c2c(=O)cc(-c3ccccc3)oc12 ?
CHRM1 PAM: inactive; CHRM1 antagonist: inactive; Myeloid diff 2: inactive; ATG4B inh: inactive; M1 ag: inactive; SKN-1 inh: inactive

What do the screens show for `COc1ccc(Cl)cc1NC(=O)C1CCCN(c2ncnc3c2nc2n3CCCCC2)C1` (centres undefined)?
CHRM1 PAM: inactive; CHRM1 antagonist: inactive; Myeloid diff 2: inactive; ATG4B inh: inactive; M1 ag: inactive; SKN-1 inh: inactive

How did Cc1ccc2nc(-c3ccc(C#N)cc3)c(Cc3ccccc3C(F)(F)F)n2c1 do in these assays?
CHRM1 PAM: inactive; CHRM1 antagonist: inactive; Myeloid diff 2: inactive; M1 ag: inactive; SKN-1 inh: inactive

Results for Cc1ccc(Oc2ccc(Cl)cc2NC(=O)c2cnccn2)cc1 ?
CHRM1 PAM: inactive; CHRM1 antagonist: inactive; Myeloid diff 2: active; ATG4B inh: inactive; M1 ag: inactive; SKN-1 inh: inactive; Myeloid diff: inactive; GFP autofluor: inactive

What do the screens show for `Cc1nn2c(N3CCOCC3)c3c(nc2c1-c1ccccc1)CCCC3`?
CHRM1 PAM: inactive; CHRM1 antagonist: inactive; Myeloid diff 2: active; ATG4B inh: inactive; M1 ag: inactive; SKN-1 inh: inactive; Myeloid diff: inactive; GFP autofluor: inactive

How did CCc1ccccc1NC(=O)CNCC(=O)Nc1ccccc1CC do in these assays?
CHRM1 PAM: inactive; CHRM1 antagonist: inactive; Myeloid diff 2: active; ATG4B inh: inactive; M1 ag: inactive; SKN-1 inh: inactive; Myeloid diff: inactive; GFP autofluor: inactive

How did O=C(NCC1CCCCC1)C12CN(Cc3ccccc3)CC1C(c1cccc([N+](=O)[O-])c1)=NO2 (centres undefined) do in these assays?
CHRM1 PAM: inactive; CHRM1 antagonist: inactive; Myeloid diff 2: active; ATG4B inh: inactive; M1 ag: inactive; SKN-1 inh: inactive; Myeloid diff: inactive; GFP autofluor: inactive

How did CS(=O)(=O)c1ccc2nc(NC(=O)CS(=O)(=O)Cc3ccccc3)sc2c1 do in these assays?
CHRM1 PAM: inactive; CHRM1 antagonist: inactive; Myeloid diff 2: active; ATG4B inh: inactive; M1 ag: inactive; SKN-1 inh: inactive; Myeloid diff: inactive; GFP autofluor: inactive

What do the screens show for `COc1cc(-c2c(CCO)sc3ccccc23)cc(OC)c1OC`?
Myeloid diff 2: active; SKN-1 inh: inactive; Myeloid diff: inactive; GFP autofluor: inactive

What do the screens show for `CN1CCN(C(=S)c2ccc(-c3cc(Cl)ccc3Cl)o2)CC1`?
CHRM1 PAM: inactive; CHRM1 antagonist: inactive; Myeloid diff 2: inactive; ATG4B inh: inactive; M1 ag: inactive; SKN-1 inh: inactive

What do the screens show for `Cc1nnc(SC(C)C(=O)NC2CCCCC2)s1` (centres undefined)?
CHRM1 PAM: inactive; CHRM1 antagonist: inactive; Myeloid diff 2: inactive; ATG4B inh: inactive; M1 ag: inactive; SKN-1 inh: inactive

What do the screens show for `CCCCOc1ccc(/C(O)=C2/C(=O)C(=O)N(CCCOC)C2c2ccncc2)cc1` (centres undefined)?
CHRM1 PAM: inactive; CHRM1 antagonist: inactive; Myeloid diff 2: inactive; ATG4B inh: inactive; M1 ag: inactive; SKN-1 inh: inactive

What do the screens show for `O=c1[nH]c(Nc2ccccc2)cc2cc(Br)ccc12`?
CHRM1 PAM: inactive; CHRM1 antagonist: inactive; Myeloid diff 2: inactive; ATG4B inh: inactive; M1 ag: inactive; SKN-1 inh: inactive

Results for Cc1cccc(C(=O)NC2CCN(C(=O)N3CCOCC3)CC2)c1 ?
CHRM1 PAM: inactive; CHRM1 antagonist: inactive; Myeloid diff 2: active; ATG4B inh: inactive; M1 ag: inactive; SKN-1 inh: inactive; Myeloid diff: inactive; GFP autofluor: inactive

What do the screens show for `C=CCN(c1ccccc1)S(=O)(=O)c1cccc(C(=O)Oc2ccc3c(C)cc(=O)oc3c2)c1`?
CHRM1 PAM: inactive; CHRM1 antagonist: inactive; Myeloid diff 2: inactive; ATG4B inh: inactive; M1 ag: inactive; SKN-1 inh: inactive

What do the screens show for `O=C(CN1C(=O)NC(c2ccccc2)(c2ccccc2)C1=O)NC1CCCC1`?
CHRM1 PAM: inactive; CHRM1 antagonist: inactive; Myeloid diff 2: inactive; ATG4B inh: inactive; M1 ag: inactive; SKN-1 inh: inactive

What do the screens show for `CC(=O)Nc1ccc(-n2cnnn2)cc1`?
CHRM1 PAM: inactive; CHRM1 antagonist: inactive; Myeloid diff 2: inactive; ATG4B inh: inactive; M1 ag: inactive; SKN-1 inh: inactive

What do the screens show for `Cn1nc2c(c1C(=O)N1CCCC(C(=O)c3cc(F)ccc3F)C1)CCCC2` (centres undefined)?
CHRM1 PAM: inactive; CHRM1 antagonist: inactive; Myeloid diff 2: inactive; ATG4B inh: inactive; M1 ag: inactive; SKN-1 inh: inactive

What do the screens show for `C[C@H](O)[C@@H]1CN2CCc3c([nH]c4ccccc34)[C@@H]2C[C@@H]1N(C)C(=S)NCCc1ccccc1`?
CHRM1 PAM: inactive; CHRM1 antagonist: inactive; Myeloid diff 2: active; M1 ag: inactive; SKN-1 inh: inactive; Myeloid diff: inactive; GFP autofluor: inactive

How did COc1ccc(CCNC(=O)C2CCC(=O)N2S(=O)(=O)c2ccc(C)cc2)cc1 (centres undefined) do in these assays?
CHRM1 PAM: inactive; CHRM1 antagonist: inactive; Myeloid diff 2: inactive; ATG4B inh: inactive; M1 ag: inactive; SKN-1 inh: inactive

What do the screens show for `COCCNC(=O)C1CCCN(C(=O)c2cncc(Br)c2)CC1` (centres undefined)?
CHRM1 PAM: inactive; CHRM1 antagonist: inactive; Myeloid diff 2: inactive; M1 ag: inactive; SKN-1 inh: inactive

What do the screens show for `Cc1cccc(NC(=O)CCS(=O)(=O)c2ccc3nc(C)sc3c2)c1`?
CHRM1 PAM: inactive; CHRM1 antagonist: inactive; Myeloid diff 2: inactive; M1 ag: inactive; SKN-1 inh: inactive

Results for CCOC(=O)C1CCN(C(=O)C2CCN(S(=O)(=O)c3cc(Cl)ccc3OCC)CC2)CC1 ?
CHRM1 PAM: inactive; CHRM1 antagonist: inactive; Myeloid diff 2: inactive; ATG4B inh: inactive; M1 ag: inactive; SKN-1 inh: inactive

Results for CC1Cc2nc(SCC(=O)N3CCCc4ccccc43)n(C)c(=O)c2S1 (centres undefined) ?
CHRM1 PAM: inactive; CHRM1 antagonist: inactive; Myeloid diff 2: inactive; ATG4B inh: inactive; M1 ag: inactive; SKN-1 inh: inactive; Myeloid diff: inactive; GFP autofluor: inactive

Results for O=C(Cn1c(=O)oc2ccccc21)Nc1ccc(Br)cc1 ?
CHRM1 PAM: inactive; CHRM1 antagonist: inactive; Myeloid diff 2: inactive; ATG4B inh: inactive; M1 ag: inactive; SKN-1 inh: inactive

Source: PubChem (several laboratories)
